Percent Effect data for ten compounds are collected here from ChEMBL document CHEMBL3988442, “University of Dundee, Small-Polar-MMV Screening Library” (2021).

Holding throughout (design): scale not given: direction of the effect not stated beside the values
Assay [1] concerns the target Protein translocase subunit SecA (Escherichia coli (strain K12)) (UniProt P10408). Put plainly: Assay to Identify E. coli SecA ATPase Inhibitors. Type of assay: functional. Particulars: 30 µM.
Assay [2] deals with T1, Ubiquitin-activating enzyme e1, putative (Leishmania donovani (strain BPK282A1)) (UniProt E9BSI1).
T1 sequence (whole entry): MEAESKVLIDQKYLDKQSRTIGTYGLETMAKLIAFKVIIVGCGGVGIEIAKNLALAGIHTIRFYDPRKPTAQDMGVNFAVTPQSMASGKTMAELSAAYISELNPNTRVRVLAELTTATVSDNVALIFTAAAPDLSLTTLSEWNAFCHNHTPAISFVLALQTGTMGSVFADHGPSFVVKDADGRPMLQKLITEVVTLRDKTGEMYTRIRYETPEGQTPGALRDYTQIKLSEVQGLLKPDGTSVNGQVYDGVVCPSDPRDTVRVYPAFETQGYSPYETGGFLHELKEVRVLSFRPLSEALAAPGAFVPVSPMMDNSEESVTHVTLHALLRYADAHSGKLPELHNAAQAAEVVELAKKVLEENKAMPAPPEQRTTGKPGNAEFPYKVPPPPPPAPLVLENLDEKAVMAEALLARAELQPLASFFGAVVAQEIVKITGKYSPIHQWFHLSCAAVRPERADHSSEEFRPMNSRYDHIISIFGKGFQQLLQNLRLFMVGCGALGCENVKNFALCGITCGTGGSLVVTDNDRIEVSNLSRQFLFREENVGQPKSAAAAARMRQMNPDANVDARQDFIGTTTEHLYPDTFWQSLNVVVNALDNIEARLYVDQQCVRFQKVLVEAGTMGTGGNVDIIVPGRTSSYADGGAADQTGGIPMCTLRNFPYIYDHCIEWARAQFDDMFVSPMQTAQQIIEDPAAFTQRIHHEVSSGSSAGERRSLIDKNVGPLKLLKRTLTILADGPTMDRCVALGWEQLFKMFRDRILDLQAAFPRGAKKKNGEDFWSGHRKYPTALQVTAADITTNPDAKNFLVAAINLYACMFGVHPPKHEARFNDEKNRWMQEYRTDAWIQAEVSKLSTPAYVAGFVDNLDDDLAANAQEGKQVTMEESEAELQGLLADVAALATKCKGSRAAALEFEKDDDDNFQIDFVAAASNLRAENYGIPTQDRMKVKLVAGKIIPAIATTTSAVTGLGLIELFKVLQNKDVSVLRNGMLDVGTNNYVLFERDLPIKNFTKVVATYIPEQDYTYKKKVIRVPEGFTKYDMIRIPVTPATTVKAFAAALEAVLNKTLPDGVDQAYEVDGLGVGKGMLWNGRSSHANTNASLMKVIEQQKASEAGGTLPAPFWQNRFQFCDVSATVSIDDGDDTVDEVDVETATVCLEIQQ
Put plainly: Leishmania donovani Ubiquitin Activating Enzyme (LdE1). Particulars: 30 µM. The format is functional.

Assay [3] has as its target AMP-activated protein kinase, AMPK (Homo sapiens) (UniProt P54646+O43741+P54619+Q9UGJ0+Q9Y478+Q13131+Q9UGI9). Put plainly: AMP-dependent Kinase enzyme assay. An in vitro enzyme assay that detects ADP turnover that is directly proportional to AMPK activity. This uses naive AMPK that is activated during the assay with MK-8722. The settings on record: 30 µM. The format is functional.

In assay [4] the target is Sialic acid-binding Ig-like lectin 9 (Homo sapiens) (UniProt Q9Y336). Put plainly: Hs-Siglec9 ALPHAscreen SOP 20170721. The settings on record: 10 µM.
Assay [5] concerns Trypanosoma cruzi. The assay can be described thus: Trypanosoma cruzi phosphomannomutase and mannose-1-phosphate guanylyltransferase assay. The format is functional. Particulars: 10 µM.
Assay [6] has as its target T2, Arginase-2, mitochondrial (Homo sapiens) (UniProt P78540).
T2 sequence (whole entry): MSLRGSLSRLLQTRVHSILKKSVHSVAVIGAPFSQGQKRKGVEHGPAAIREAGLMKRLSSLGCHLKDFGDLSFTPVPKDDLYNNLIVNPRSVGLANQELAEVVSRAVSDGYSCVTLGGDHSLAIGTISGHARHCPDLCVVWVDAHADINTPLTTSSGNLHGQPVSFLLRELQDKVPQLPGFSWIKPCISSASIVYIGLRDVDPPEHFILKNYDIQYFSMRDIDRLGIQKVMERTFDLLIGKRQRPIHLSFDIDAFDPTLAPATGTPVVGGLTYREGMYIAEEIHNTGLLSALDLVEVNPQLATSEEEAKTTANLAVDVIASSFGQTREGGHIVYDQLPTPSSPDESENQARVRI
The assay can be described thus: in vitro enzyme assay to detect the production of urea directly proportional to the activity of Arginase II. Further: in the data most compounds retested in dose-response had high values. Type of assay: functional. The settings on record: 33.3 µM.

The target in assay [7] is T3, Proteasome subunit beta (Trypanosoma cruzi) (UniProt O96673).
T3 sequence (whole entry): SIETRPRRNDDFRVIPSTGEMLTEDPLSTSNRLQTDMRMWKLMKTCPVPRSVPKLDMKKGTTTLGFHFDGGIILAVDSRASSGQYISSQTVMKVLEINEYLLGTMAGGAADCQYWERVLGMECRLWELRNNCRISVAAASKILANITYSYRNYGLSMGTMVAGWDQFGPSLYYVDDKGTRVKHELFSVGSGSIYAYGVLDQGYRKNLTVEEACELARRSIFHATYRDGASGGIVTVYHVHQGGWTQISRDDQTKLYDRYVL
The assay can be described thus: Trypanosoma cruzi proteasome chymotrypsin-like activity (TcProtChymo) assay. Further: in the data most compounds retested in dose-response had high values. The format is functional. Particulars: 9.37 µM.

For assay [8], the species on record is Homo sapiens. The assay can be described thus: To identify inhibition of the IFN signalling (Jak-Stat) pathway via expression of an eGFP reporter gene under the control of an IFN-stimulated response element (ISRE) containing MxA promoter. Particulars: 30 µM. Type of assay: functional. On the technique in general: In a reporter assay the amount or activity of a reporter protein is the signal.

Assay [9] has as its target T4, Tyrosyl-tRNA synthetase, putative (Trypanosoma cruzi (strain CL Brener)) (UniProt Q4DSP6).
T4 sequence (whole entry): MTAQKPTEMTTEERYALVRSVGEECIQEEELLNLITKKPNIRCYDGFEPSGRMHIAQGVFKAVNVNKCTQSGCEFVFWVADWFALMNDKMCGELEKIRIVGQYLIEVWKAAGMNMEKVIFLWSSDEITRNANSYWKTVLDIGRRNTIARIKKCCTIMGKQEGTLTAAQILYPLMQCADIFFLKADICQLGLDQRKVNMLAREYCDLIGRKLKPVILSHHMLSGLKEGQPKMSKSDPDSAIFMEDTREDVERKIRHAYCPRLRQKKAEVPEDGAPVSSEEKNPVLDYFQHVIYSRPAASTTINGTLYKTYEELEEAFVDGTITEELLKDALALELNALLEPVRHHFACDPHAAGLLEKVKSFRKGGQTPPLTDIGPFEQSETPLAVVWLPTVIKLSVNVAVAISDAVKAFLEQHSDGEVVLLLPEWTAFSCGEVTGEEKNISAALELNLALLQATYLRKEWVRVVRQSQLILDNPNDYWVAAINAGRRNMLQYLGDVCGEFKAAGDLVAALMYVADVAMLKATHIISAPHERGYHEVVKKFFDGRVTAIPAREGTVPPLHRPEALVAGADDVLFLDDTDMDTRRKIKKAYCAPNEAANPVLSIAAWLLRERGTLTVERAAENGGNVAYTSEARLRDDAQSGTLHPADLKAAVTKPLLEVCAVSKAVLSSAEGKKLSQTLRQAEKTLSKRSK
Put plainly: Trypanosoma cruzi tyrosyl tRNA synthetase (TcYRS) _High Tyrosine SOP. Further: in the data most compounds retested in dose-response had high values. The settings on record: 30 µM. The format is functional.

Assay [10] concerns the target T4, Tyrosyl-tRNA synthetase, putative (Trypanosoma cruzi (strain CL Brener)). The assay can be described thus: Trypanosoma cruzi tyrosyl tRNA synthetase (TcYRS) SOP. The format is functional. The settings on record: 30 µM.
Assay [11] addresses Chromo domain-containing protein 1 (Saccharomyces cerevisiae (strain ATCC 204508 / S288c) (Baker's yeast)) (UniProt P32657). The assay can be described thus: ScCHD-1 Enzyme Inhibition Assay. Further: in the data most compounds retested in dose-response had high values. Type of assay: functional. Particulars: 30 µM.

For some assays here: Potency and affinity values are given separately.

Chain of Protein translocase subunit SecA (Escherichia coli (strain K12)) (P10408 whole entry): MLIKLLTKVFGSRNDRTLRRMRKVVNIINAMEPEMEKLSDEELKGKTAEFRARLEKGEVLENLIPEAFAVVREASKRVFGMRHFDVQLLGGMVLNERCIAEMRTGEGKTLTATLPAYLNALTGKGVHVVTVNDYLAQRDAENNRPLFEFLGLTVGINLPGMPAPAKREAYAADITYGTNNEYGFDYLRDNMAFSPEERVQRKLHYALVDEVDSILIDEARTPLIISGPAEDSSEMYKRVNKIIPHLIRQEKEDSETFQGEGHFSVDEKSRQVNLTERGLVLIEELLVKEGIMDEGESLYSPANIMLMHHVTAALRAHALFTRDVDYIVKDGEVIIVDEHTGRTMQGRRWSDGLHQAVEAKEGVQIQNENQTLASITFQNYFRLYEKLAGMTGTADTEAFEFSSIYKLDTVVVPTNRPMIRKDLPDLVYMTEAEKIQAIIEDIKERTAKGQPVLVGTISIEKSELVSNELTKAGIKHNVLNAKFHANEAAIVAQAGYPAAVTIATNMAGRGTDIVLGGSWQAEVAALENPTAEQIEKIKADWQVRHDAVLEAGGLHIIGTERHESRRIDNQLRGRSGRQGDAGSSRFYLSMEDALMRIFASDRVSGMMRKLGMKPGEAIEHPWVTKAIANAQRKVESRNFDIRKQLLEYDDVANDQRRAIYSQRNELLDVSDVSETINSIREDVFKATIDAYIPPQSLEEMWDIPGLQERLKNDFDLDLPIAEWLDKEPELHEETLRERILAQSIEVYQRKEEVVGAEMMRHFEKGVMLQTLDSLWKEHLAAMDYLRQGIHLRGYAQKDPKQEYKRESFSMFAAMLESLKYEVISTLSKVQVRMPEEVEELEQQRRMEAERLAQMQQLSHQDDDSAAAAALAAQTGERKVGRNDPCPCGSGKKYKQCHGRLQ
Chain of Chromo domain-containing protein 1 (Saccharomyces cerevisiae (strain ATCC 204508 / S288c) (Baker's yeast)) (P32657 whole entry, the tested form may be a part): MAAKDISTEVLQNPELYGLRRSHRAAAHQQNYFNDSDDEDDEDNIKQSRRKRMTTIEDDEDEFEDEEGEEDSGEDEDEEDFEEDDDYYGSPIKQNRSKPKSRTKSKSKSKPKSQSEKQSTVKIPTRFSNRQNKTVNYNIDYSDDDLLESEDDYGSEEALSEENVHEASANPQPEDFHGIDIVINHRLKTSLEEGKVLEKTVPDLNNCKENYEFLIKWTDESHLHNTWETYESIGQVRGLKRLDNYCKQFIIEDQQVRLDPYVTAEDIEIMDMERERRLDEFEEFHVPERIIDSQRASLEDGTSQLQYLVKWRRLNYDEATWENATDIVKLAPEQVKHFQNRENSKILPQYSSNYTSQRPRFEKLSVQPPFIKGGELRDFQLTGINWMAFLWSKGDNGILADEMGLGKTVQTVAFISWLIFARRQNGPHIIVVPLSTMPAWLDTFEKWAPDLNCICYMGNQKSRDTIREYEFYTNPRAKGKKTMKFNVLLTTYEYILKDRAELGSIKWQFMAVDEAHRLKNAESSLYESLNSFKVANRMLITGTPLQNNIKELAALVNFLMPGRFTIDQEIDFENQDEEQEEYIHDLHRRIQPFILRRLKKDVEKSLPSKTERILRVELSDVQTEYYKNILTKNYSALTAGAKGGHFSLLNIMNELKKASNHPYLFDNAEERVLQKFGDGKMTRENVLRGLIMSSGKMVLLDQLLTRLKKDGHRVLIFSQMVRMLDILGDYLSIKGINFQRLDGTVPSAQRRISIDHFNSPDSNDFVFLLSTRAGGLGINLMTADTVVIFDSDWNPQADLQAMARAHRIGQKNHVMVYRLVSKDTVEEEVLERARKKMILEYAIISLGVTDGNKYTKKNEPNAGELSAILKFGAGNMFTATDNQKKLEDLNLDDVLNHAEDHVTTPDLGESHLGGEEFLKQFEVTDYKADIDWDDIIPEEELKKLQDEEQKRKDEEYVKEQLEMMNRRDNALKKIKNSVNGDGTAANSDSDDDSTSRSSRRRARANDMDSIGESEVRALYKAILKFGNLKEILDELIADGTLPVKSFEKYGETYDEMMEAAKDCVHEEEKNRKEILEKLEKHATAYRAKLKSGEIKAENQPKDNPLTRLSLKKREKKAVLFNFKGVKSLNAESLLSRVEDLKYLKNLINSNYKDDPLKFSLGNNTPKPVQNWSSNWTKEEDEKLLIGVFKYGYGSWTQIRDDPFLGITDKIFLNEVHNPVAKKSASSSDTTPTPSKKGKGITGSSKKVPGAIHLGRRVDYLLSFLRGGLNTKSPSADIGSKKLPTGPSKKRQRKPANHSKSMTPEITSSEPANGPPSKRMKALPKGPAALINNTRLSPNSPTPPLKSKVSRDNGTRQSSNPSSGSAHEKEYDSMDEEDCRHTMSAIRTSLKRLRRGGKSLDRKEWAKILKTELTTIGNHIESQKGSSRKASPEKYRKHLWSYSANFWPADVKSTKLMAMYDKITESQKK
Chain of Sialic acid-binding Ig-like lectin 9 (Homo sapiens) (Q9Y336 whole entry): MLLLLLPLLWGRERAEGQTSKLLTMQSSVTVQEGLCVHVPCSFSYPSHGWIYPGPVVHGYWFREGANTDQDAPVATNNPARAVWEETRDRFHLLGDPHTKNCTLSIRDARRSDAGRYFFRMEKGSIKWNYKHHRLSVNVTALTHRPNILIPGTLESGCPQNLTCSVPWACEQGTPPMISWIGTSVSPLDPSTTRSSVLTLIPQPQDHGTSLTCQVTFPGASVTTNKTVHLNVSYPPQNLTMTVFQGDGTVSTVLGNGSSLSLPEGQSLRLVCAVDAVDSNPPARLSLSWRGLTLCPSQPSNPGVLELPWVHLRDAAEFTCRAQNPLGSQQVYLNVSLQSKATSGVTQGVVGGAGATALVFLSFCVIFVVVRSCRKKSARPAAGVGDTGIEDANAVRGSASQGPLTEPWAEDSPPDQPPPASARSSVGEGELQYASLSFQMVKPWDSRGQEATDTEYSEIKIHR

As to `CCn1ncc2c1CCCC2NCc1cccc2c1OCCO2` (stereo not given), the Percent Effect in [1] is -2.98%; in assay [2], -6.33%; in [3] it was 6.39%; in [4] it was -0.488%; in assay [5] it was -0.718%; in assay [6] it was 4.09%. For the same compound, the Percent Effect is 0% in assay [7]; 12.6% in assay [8]; 0% in assay [9]; 2.53% in assay [10]; -17.9% in assay [11].
Consider `CSCC(=O)N1CCCN(c2ccccc2C)CC1`, for which the Percent Effect in assay [1] was -7.55%; in assay [2] it was 2.7%; in [3], -2.83%; in [4] it was -3.96%; in [5], -5.18%; in [6], -0.248%. Also, the Percent Effect in [7] was 1.8%; in [8] it was 4.54%; in [9], 1.07%; in [10], 6.17%; in [11], -3.91%.
Take `COc1cccc2c1ccn2CCC(=O)NCCCC(=O)O`: the Percent Effect in assay [1] was -1.03%; in assay [2] it was 20%; in assay [3] it was 1.22%; in assay [4], -4.11%; in assay [5], -4.32%; in [6], -2.99%. In addition, the Percent Effect in assay [7] was 13.5%; in assay [8], -6.02%; in [9] it was 5.29%; in [10], 5.13%; in [11] it was -9.24%.
For the compound `COCCCNC(=O)CN(C)C(=O)c1cc(C)ccc1O`, the Percent Effect was -3.14% in assay [1]; 16.2% in [2]; -6.15% in assay [3]; -4.94% in assay [4]; -5.48% in [5]; -0.924% in [6]. Moreover, the Percent Effect in assay [7] is 7%; in assay [8], -3.62%; in [9], 3.96%; in [10] it was 15.8%; in assay [11], -7.89%.
With `Cc1ccccc1CN1CCN(Cc2nccn2C)CC1`, the Percent Effect in assay [1] was -3.45%; in [2], 5.41%; in [3] it was -4.75%; in [4] it was 4.96%; in [5], -3.3%; in [6], -1.6%. The Percent Effect in [7] is 0.36%; in assay [8] it was 16.1%; in assay [9] it was 3.45%; in assay [10], 3.7%; in [11], -1.25%.
For `CN(C)C(=O)[C@@H]1C[C@@H]2CCN(Cc3nccs3)C[C@@H]2O1`, the Percent Effect in assay [1] was -4.02%; in assay [2], 2.7%; in assay [3] it was 4.31%; in [4] it was -1.06%; in assay [5], -3.62%; in [6], -3.5%. Also, the Percent Effect in assay [7] was 21.8%; in assay [8], -10.8%; in [9] it was 4.32%; in [10], 7.69%; in assay [11] it was 3.4%.
Turning to `Cn1cc(CN2CCCn3cnc(CN4CCCC4=O)c3C2)cn1`, the Percent Effect in assay [1] is -2.78%; in assay [2], -2.67%; in assay [3], 4.3%; in [4] it was 32.8%; in assay [5], -1.74%; in assay [6], -23.5%. For the same compound, the Percent Effect in [7] was 3.76%; in assay [8], -13.1%; in assay [9], 1.04%; in assay [10], 2.5%; in [11] it was -4.19%.
For the compound `CC(C)c1cc(NCC(C)N2CCCC2)n2nccc2n1` (stereo not given), the Percent Effect was 1.2% in assay [1]; 8.11% in assay [2]; 1.17% in [3]; 6.08% in assay [4]; -2.51% in assay [5]; -1.43% in assay [6]. Besides, the Percent Effect is 20.5% in [7]; 6.7% in [8]; 12.2% in [9]; 17.1% in assay [10]; -5.28% in assay [11].
Consider `O=C1CC[C@H]2[C@H](CCN2C(=O)C2CCCO2)N1Cc1ccncc1` (stereo not given in full), for which the Percent Effect in [1] was -2.88%; in [2] it was 22.7%; in [3], -8.21%; in assay [4], -5.26%; in assay [5], 2.36%; in [6], -8.63%. In addition, the Percent Effect was 14.1% in assay [7]; 12.9% in assay [8]; 1.06% in assay [9]; 7.69% in [10]; -8.01% in assay [11].
With `Cc1ncsc1C(=O)N(C)CCc1ccncc1`, the Percent Effect is -2.19% in assay [1]; 2.63% in [2]; 9.05% in [3]; 3.98% in assay [4]; -0.564% in assay [5]; 0% in assay [6]. Besides, the Percent Effect was -1.84% in assay [7]; 16.7% in [8]; 2.45% in [9]; 4.88% in assay [10]; 5.09% in assay [11].
